# Laboratory results: PubChem BioAssay (NCI)
# This is part of a sample that, as a whole, favours compounds with a hit. Of some 83,000 tested, about 20% had one in any assay.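 Results are percent growth after 48 hours of single-concentration exposure. 100 means growth as in untreated cells, lower positive values show inhibition; negative values down to -100 show cell death.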 Values without a mark were called inactive. Calls of active or inactive are those of the source. The calls were made as follows: active = growth percent below 10; inactive = the rest.
# What was measured:
# Assay in all cases: NCI-60 one-dose screen, 48 h (100 = growth as untreated, 0 = no growth, -100 = all killed)
# Settings in all cases: 10 µM
# NCI-H23 lung = test system: NCI-H23 lung
# NCI-H226 lung = test system: NCI-H226 lung
# NCI-H322M lung = test system: NCI-H322M lung
# HOP-62 NSCLC = test system: HOP-62 NSCLC
# NCI-H460 lung = test system: NCI-H460 lung
# HOP-92 NSCLC = test system: HOP-92 NSCLC
# NCI-H522 lung = test system: NCI-H522 lung
# A549/ATCC NSCLC = test system: A549/ATCC NSCLC
# 786-0 renal = test system: 786-0 renal
# COLO 205 colon = test system: COLO 205 colon
# DU-145 prostate = test system: DU-145 prostate
# K-562 leukemia = test system: K-562 leukemia
# MALME-3M melanoma = test system: MALME-3M melanoma
# MDA-MB-231 breast = test system: MDA-MB-231 breast
# RXF 393 renal = test system: RXF 393 renal
# SF-268 CNS = test system: SF-268 CNS
# SF-539 CNS = test system: SF-539 CNS
# UACC-257 melanoma = test system: UACC-257 melanoma
# SF-295 CNS = test system: SF-295 CNS
# M14 melanoma = test system: M14 melanoma
SMILES,growth (NCI-H23 lung),growth (NCI-H226 lung) [%],growth (NCI-H322M lung) [%],growth (HOP-62 NSCLC) [%],growth (NCI-H460 lung),growth (HOP-92 NSCLC),growth (NCI-H522 lung),growth (A549/ATCC NSCLC),growth (786-0 renal),growth (COLO 205 colon),growth (DU-145 prostate),growth (K-562 leukemia),growth (MALME-3M melanoma),growth (MDA-MB-231 breast),growth (RXF 393 renal),growth (SF-268 CNS),growth (SF-539 CNS),growth (UACC-257 melanoma),growth (SF-295 CNS),growth (M14 melanoma)
c1ccc(Sc2ccccc2)cc1,105%,103,118,104,106%,90.9%,139%,96.6%,113%,115%,105%,112%,94.4%,109%,114%,97%,103%,88.3%,–,–
CCOC(=O)c1cc(/C=C/c2cccc(Cl)c2)on1,81.1%,95.1,96.1,99.9,99.3%,88.8%,74.6%,104%,97.7%,119%,95.2%,31.6%,93.1%,–,97.1%,93.7%,89.6%,108%,88.2%,78.8%
O=[N+]([O-])c1ccc(-c2noc(-c3cccs3)n2)cc1,82.1%,86.3,81.4,87.6,82.7%,91.8%,81.7%,81.3%,76.1%,111%,89.3%,93.7%,91.7%,–,92%,101%,81.3%,100%,72.9%,91.7%
COc1ccccc1NC(=O)C1=C(C)NC(C)=C(C(=O)Nc2ccccc2OC)C1c1cccc([N+](=O)[O-])c1,76.6%,74.7,91.2,68.5,67.5%,56.8%,72.4%,67%,84.6%,89.3%,84.1%,57.3%,84.7%,–,79.2%,67%,75.2%,92.3%,49.5%,76.5%
OCCN(CCO)C(=S)S,102%,103,103,108,112%,109%,101%,94%,101%,114%,111%,111%,95.1%,–,113%,–,106%,79.6%,101%,108%
CC(=O)CC(=O)N(C)C,102%,94.5,101,98.8,104%,81.8%,88.5%,101%,97.8%,115%,104%,101%,98.7%,–,110%,101%,97.6%,99.3%,95.8%,107%
c1c(-c2cc(C3CC3)[nH]n2)n[nH]c1C1CC1,94.3%,95.2,94.8,98.6,83.4%,89%,79%,88.8%,94.3%,102%,111%,70.9%,92.2%,–,108%,107%,101%,90.8%,98%,98.9%
c1csc(-c2cc(-c3cc(-c4cccs4)[nH]n3)n[nH]2)c1,91%,79.1,94.4,88.3,107%,93.6%,88.9%,107%,98.9%,114%,106%,84.7%,88.3%,–,112%,107%,93.8%,109%,96.8%,96.9%
CC1(C)S(=O)(=O)OCCOS1(=O)=O,103%,102,100,98.4,105%,83.8%,99.6%,92%,102%,116%,107%,100%,94.5%,–,114%,–,100%,82.2%,97.7%,100%
CC(C)=C(NC(=O)c1ccccc1)C(=O)O,107%,103,104,115,111%,84.5%,92.3%,105%,112%,112%,106%,102%,99%,–,103%,96.1%,110%,97.5%,116%,108%
Cc1ccc(/C=C2\SC(=S)N(c3ccc(F)cc3)C2=O)o1,88.3%,72.4,90.2,83.1,33.7%,87.6%,70.6%,87.5%,40.2%,92.4%,95.5%,77.8%,77%,–,75%,–,73.9%,102%,73%,87.5%
O=C1NC(=O)C2C(=O)NC(=O)C1C21CCc2ccccc21 (configuration not stated),91.8%,87.7,106,94.3,115%,89.5%,97.4%,103%,101%,125%,115%,98.2%,102%,–,99.3%,111%,93.7%,107%,102%,103%
Nc1ccccc1C(=O)Nc1ccc(Cl)cc1Cl,92.6%,96.1,106,86.6,104%,67.2%,78.5%,102%,107%,–,106%,–,–,84.4%,83.7%,101%,94.4%,86.5%,–,94.7%
S=C(Nc1ccccc1)N1CCCCC1,99.9%,89.6,99,90.9,110%,93.3%,94.9%,99.2%,102%,–,–,110%,107%,98.5%,109%,107%,96.7%,95.9%,98.2%,97.3%
O=[N+]([O-])c1ccc(N=Nc2ccccc2)cc1,90.4%,89.4,80,96.4,120%,94%,81.1%,89%,92%,–,–,87.2%,101%,88.9%,107%,89.6%,98.8%,108%,91.3%,102%
CCCCOC(OCCCC)c1ccccc1,95%,107,104,117,109%,101%,–,91.4%,105%,112%,112%,107%,132%,112%,128%,96.5%,91.8%,109%,111%,113%
O=S(=O)(O)c1ccc(O)c2ccccc12,93.4%,102,110,107,115%,98.8%,–,118%,101%,121%,115%,104%,127%,90.8%,108%,98.5%,91.8%,112%,119%,79.4%
OC(c1ccccn1)C(O)c1ccccn1 (configuration not stated),97.5%,110,96.8,104,114%,98.9%,–,95.3%,99.5%,105%,115%,96.8%,122%,108%,123%,102%,102%,102%,118%,103%

SMILES,growth (NCI-H23 lung),growth (NCI-H226 lung) [%],growth (NCI-H322M lung) [%],growth (HOP-62 NSCLC) [%],growth (NCI-H460 lung),growth (HOP-92 NSCLC),growth (NCI-H522 lung),growth (A549/ATCC NSCLC),growth (786-0 renal),growth (COLO 205 colon),growth (DU-145 prostate),growth (K-562 leukemia),growth (MALME-3M melanoma),growth (MDA-MB-231 breast),growth (RXF 393 renal),growth (SF-268 CNS),growth (SF-539 CNS),growth (UACC-257 melanoma),growth (SF-295 CNS),growth (M14 melanoma)
Cc1cc(C(O)(c2ccc(Nc3ccccc3)cc2)c2ccc(Nc3ccc(S(=O)(=O)O)cc3)cc2)ccc1N (configuration not stated),8.07% (active),28.9,25,53.5,-39.3% (active),-23.8% (active),-45.8% (active),–,-1.27% (active),-71% (active),11.7%,8.74% (active),-47.6% (active),-51.5% (active),-61.8% (active),14.8%,-63.9% (active),–,5.34% (active),-42.6% (active)
CC1(c2ccccc2)NC(=O)NC1=O (configuration not stated),116%,98.3,97.2,111,118%,100%,99.4%,96.5%,–,130%,125%,103%,113%,111%,110%,106%,117%,84.5%,119%,121%
COc1ccc(/C(C#N)=C2C=C/C(=N/O)c3ccccc3\2)cc1,27.7%,36,48.5,35.3,3.48% (active),13.3%,–,11.8%,16.8%,-73% (active),10.1%,13.2%,51.4%,10.2%,53.9%,18.6%,-14.7% (active),–,-38.6% (active),7.1% (active)
CC(=O)Oc1ccc(Br)cc1C(=O)O,98.6%,99,101,86.9,106%,97.8%,91.4%,103%,97.4%,–,120%,109%,98.2%,118%,98.8%,106%,93.2%,101%,109%,–
c1cc[n+](C2c3ccccc3C([n+]3ccccc3)c3ccccc32)cc1 (configuration not stated),65.2%,49.6,84.8,37.8,98.8%,20.6%,–,78.5%,50%,30.8%,91.7%,72.9%,53.1%,70.6%,61.6%,23%,27.9%,80.1%,52%,96%
Cc1cc(N)c(S(=O)(=O)O)c(N)c1,97%,99.6,101,94.9,104%,47.1%,87.9%,109%,105%,–,96.6%,125%,118%,103%,112%,109%,96.8%,104%,96%,–
CN(C)CCC(=O)c1ccc(O)cc1,97%,99,106,107,103%,98.5%,102%,103%,108%,–,104%,104%,108%,–,112%,95.5%,104%,105%,106%,104%
Nc1ccc(N)c([N+](=O)[O-])c1,103%,94.1,101,111,96%,109%,86.4%,–,118%,112%,104%,98.7%,97.9%,80.9%,107%,99.9%,94.9%,–,108%,112%
CCOC(=O)C(C#N)Cc1ccccc1 (configuration not stated),105%,112,116,116,117%,101%,111%,109%,109%,123%,–,125%,136%,–,124%,113%,114%,117%,104%,108%
CCN=c1cc2sc3cc(NCC)c(C)cc3nc-2cc1C,5.46% (active),64.2,27.3,29.4,1.61% (active),16.3%,–,-40.3% (active),46.3%,-25.8% (active),-18.9% (active),11.8%,-30.9% (active),2.51% (active),74.7%,-11.3% (active),-9.62% (active),6.74% (active),-72.4% (active),21.4%
O=C1C[C@H](c2ccccc2)[C@H](c2ccccc2)C1,102%,97.6,99.7,98.5,112%,70.9%,79%,–,101%,113%,121%,111%,89.6%,99.1%,111%,105%,103%,107%,108%,103%
Cc1cc(C)c(N)c(S(=O)(=O)O)c1,92%,96.4,108,91.8,102%,99%,97%,114%,97.2%,–,129%,113%,104%,97.8%,133%,115%,84.4%,122%,104%,–
CC(CN1CCCCC1)NC(=O)c1scnc1-c1ccccc1 (configuration not stated),101%,108,95.6,100,111%,91.9%,–,96.8%,102%,104%,116%,113%,106%,114%,101%,115%,114%,–,79%,101%
COc1cccc(Sc2ccc([N+](=O)[O-])c3no[n+]([O-])c23)c1,68.8%,85.3,88.7,103,95.7%,3.91% (active),-19.9% (active),84%,–,-42.2% (active),67.3%,8.93% (active),27.7%,74.2%,-54% (active),62.6%,95.4%,96.7%,95.9%,72.1%
CC(=O)Nc1c(C)cc(C)cc1C,101%,101,103,109,105%,69%,94%,102%,–,110%,101%,96.3%,102%,114%,113%,95.4%,103%,104%,94.3%,101%
Cc1ccc(O)c(C(=O)c2ccccc2)c1,98.4%,104,138,114,113%,93.8%,–,95.9%,111%,113%,112%,122%,130%,90.6%,110%,101%,101%,96.4%,106%,95.8%
NNc1ccccc1C(=O)O,111%,96,128,104,110%,98.1%,–,109%,113%,107%,121%,108%,168%,104%,114%,100%,101%,103%,114%,110%
